Laboratory results from PubChem BioAssay (Tox21).
“And” between values parts separate entries of the source, which are not always exact repeats. Equal entries are not always repeated. Inconclusive results are not listed. The source holds several records for some structures; these can differ, active in one and inactive in another. The source made the active and inactive calls. Unless noted, calls come from the whole dose curve; as a rule, active = well fitted curve in the direction sought with a large enough effect in the repeat runs; inconclusive = weak or mixed curves; inactive = no such curve, though single readings can be large; an effect the other way counts as inactive or inconclusive.

Assays:
[1] = qHTS assay to identify small molecule antagonists of the estrogen receptor alpha (ER-alpha) signaling pathway using the BG1 cell line in the presence of 0.1 nM 17-beta-estradiol - cell viability counter screen (AID 1259241); note: nearly all actives have a fitted effect of over 40% in size; note: potency is the fitted concentration of half-maximal effect
Procedure, shortened: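 Following 5 days in phenol red-free medium with charcoal-stripped serum, VM7Luc4E2 cells received test compounds alongside 0.1 nM 17beta-estradiol (final) at 37C for 22 hr. Live cells were then quantified via protease-substrate fluorescence.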

[2] = qHTS assay to identify small molecule antagonists of the androgen receptor (AR) signaling pathway using the MDA cell line in the presence of 0.5 nM R1881 - cell viability counter screen (AID 1259242); note: nearly all actives have a fitted effect of over 45% in size; note: potency is the fitted concentration of half-maximal effect
Procedure, shortened: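 MDA-kb2 cells (human breast carcinoma, stably carrying MMTV-luciferase reporter) were exposed to compounds with 0.5 nM R1881 (final) for 16 hr at 37C, 0% CO2; viability then read as live-cell protease fluorescence (CellTiter-Fluor, 30 min) in the same wells.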

[3] = biological target: Estrogen receptor (Homo sapiens) (UniProt P03372); assay: qHTS assay to identify small molecule antagonists of the estrogen receptor alpha (ER-alpha) signaling pathway using the BG1 cell line in the presence of 0.1 nM 17-beta-estradiol (AID 1259244); note: nearly all actives have a fitted effect of over 50% in size; note: potency is the fitted concentration of half-maximal effect
Estrogen receptor (Homo sapiens), sequence (P03372 whole entry, looked up): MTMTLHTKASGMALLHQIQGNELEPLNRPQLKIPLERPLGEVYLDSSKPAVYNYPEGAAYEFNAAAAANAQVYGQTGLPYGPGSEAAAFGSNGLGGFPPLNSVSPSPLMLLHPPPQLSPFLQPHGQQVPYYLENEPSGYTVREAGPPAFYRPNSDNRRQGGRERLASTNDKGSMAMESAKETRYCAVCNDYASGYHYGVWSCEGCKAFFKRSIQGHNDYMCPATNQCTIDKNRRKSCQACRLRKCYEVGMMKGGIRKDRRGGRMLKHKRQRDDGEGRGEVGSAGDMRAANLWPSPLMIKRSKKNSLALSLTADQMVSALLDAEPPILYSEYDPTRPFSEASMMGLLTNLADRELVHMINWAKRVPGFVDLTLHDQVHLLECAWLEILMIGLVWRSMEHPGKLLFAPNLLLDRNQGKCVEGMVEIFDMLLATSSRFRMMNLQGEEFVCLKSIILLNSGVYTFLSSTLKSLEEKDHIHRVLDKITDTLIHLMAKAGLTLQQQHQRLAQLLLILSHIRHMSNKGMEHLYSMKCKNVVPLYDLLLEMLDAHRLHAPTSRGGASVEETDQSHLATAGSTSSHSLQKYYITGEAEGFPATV
Procedure, shortened: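 VM7Luc4E2 cells (endogenous full-length ER-alpha, stable 4xERE-luciferase) were grown 5 days in phenol red-free medium with charcoal-stripped FBS, then exposed 22 h at 37C to compounds plus 0.1 nM (final) 17beta-estradiol; ONE-Glo luminescence read-out.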

[4] = qHTS assay to identify small molecule phospholipidosis (PLD) inducers (AID 1259344; active = well fitted curve in the direction sought with a large enough effect; an effect the other way counts as inactive or inconclusive; note: potency is the fitted concentration of half-maximal effect)
Procedure, shortened: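 HepG2 cells, 900/well, treated with compound plus LipidTOX Red for 24 h at 37 C; amiodarone positive and DMSO negative controls. Fixed with paraformaldehyde/Hoechst, then high-content imaging scored LipidTOX pit count and integrated intensity per well and per cell.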

[5] = qHTS assay to identify small molecule HDAC inhibitors (AID 1259364); note: nearly all actives have a fitted effect of over 45% in size; note: potency is the fitted concentration of half-maximal effect
Procedure, shortened: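 Wild-type HCT-116 cells were plated overnight, exposed to compounds for 2 h at 37 °C, then given HDAC-Glo class I/II luminogenic reagent for 30 min at room temperature before luminescence was read.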

[6] = qHTS assay to identify small molecule agonists of the sonic hedgehog signaling (Shh) pathway - cell viability counter screen (AID 1259366); note: nearly all actives have a fitted effect of over 50% in size; note: potency is the fitted concentration of half-maximal effect
Procedure, shortened: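 Compounds in DMSO were pin-transferred onto 3T3 Gli1-Luc cells that had settled 4hr; plates then stood 24hr at 37C and 5% CO2. One hour before the end, CellTiter-Fluor was added and fluorescence recorded.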

[7] = qHTS assay to identify small molecule antagonists of the sonic hedgehog signaling (Shh) pathway - cell viability counter screen (AID 1259367); note: nearly all actives have a fitted effect of over 55% in size; note: potency is the fitted concentration of half-maximal effect
Procedure, shortened: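 NIH/3T3-derived Gli1-Luc reporter cells, 2,000/well, plated 4 hr before compound addition, then stimulated with conditioned medium for 24 hr at 37C. Viability measured in the same wells by CellTiter-Fluor fluorescence, reagent added at 23 hr for 1 hr.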

[8] = qHTS assay to identify small molecule agonists of the sonic hedgehog signaling (Shh) pathway (AID 1259368; calls by dose curve; note: series mostly up to about 92 µM; nearly all actives have a fitted effect of over 15% in size)
Procedure, shortened: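 NIH/3T3-derived 3T3Gli1-Luc cells carrying a stably integrated Gli1 response element–firefly luciferase reporter were plated, left 4 hr at 37 C, then given compounds in DMSO for 24 hr. Luminescence was read 30 min after adding luciferase reagent.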

[9] = qHTS assay to identify small molecule HDAC inhibitors - cell viability counter screen (AID 1259365); note: nearly all actives have a fitted effect of over 50% in size; note: potency is the fitted concentration of half-maximal effect
Procedure, shortened: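 HCT-116 wild-type, overnight attachment; 2hr drug exposure, 37C; CellTiter-Glo luminescent ATP readout after 30min RT.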

Measured: Potency

O=C(OCc1ccccc1)c1ccc(O)cc1
inactive: [1] | [2] | [3] | [4] | [6] | [8]
active: [5] 12.2 µM and 11.9 µM
68.6 µM (active) and inactive: [7]

O=c1n(CC2CO2)c(=O)n(CC2CO2)c(=O)n1CC1CO1 (stereo unspecified)
inactive: [1] | [2] | [3] | [4] | [5] | [8]
active: [6] 61.1 µM | [7] 30.5 µM and 48.6 µM

COc1nc(C)nc(Cl)c1NC1=NCCN1
inactive: [1] | [2] | [3] | [4] | [5] | [9] | [6] | [7] | [8]

OCCN1CCNCC1
inactive: [1] | [2] | [3] | [5] | [9] | [6] | [7] | [8]

Cc1cc(C2(c3cc(C)c(O)cc3C)OS(=O)(=O)c3ccccc32)c(C)cc1O
active: [1] 21.7 µM and 15.4 µM | [2] 24.3 µM and 15.4 µM | [6] 24.3 µM and 12.2 µM | [7] 27.3 µM and 13.7 µM
inactive: [3] | [5] | [9] | [8]

CCCCC(CC)COC(=O)CC(C(=O)OCC(CC)CCCC)S(=O)(=O)O (stereo unspecified)
inactive: [1] | [2] | [3] | [4] | [5] | [9] | [7] | [8]

c1cnc2cc3c(cc2n1)C1CNCC3C1
inactive: [1] | [2] | [3] | [4] | [5] | [6] | [7] | [8]

O=C(O)c1cccc(C(=O)O)c1
inactive: [1] | [2] | [3] | [5] | [9] | [6] | [7] | [8]

CCCCC/C=C/CC1CC(=O)OC1=O (stereo unspecified)
inactive: [1] | [2] | [3] | [5] | [9] | [6] | [7] | [8]

CC(C)CCOC(=O)c1ccc(N(C)C)cc1
inactive: [1] | [2] | [3] | [4] | [9] | [6] | [7] | [8]

CC(=O)OCCOCCOCCOC(C)=O
inactive: [1] | [2] | [3] | [5] | [9] | [6] | [7] | [8]

COC(=O)/C=C/c1ccccc1
inactive: [1] | [2] | [3] | [5] | [9] | [6] | [7] | [8]

CCCNC(C)C(=O)Nc1ccccc1C (stereo unspecified)
inactive: [1] | [2] | [3] | [4] | [5] | [9] | [6] | [7] | [8]

O=C1Nc2ccccc2C1(c1ccc(O)cc1)c1ccc(O)cc1
inactive: [2] | [5] | [9] | [8]
active: [1] 298 nM | [3] 486 nM and 237 nM | [6] 27.3 µM and 9.44 µM | [7] 48.6 µM

CN(C)c1ccc2nc3ccc(=[N+](C)C)cc-3sc2c1
active: [1] 26.2 µM and 27.3 µM and 29.8 µM | [2] 6.11 µM and 1.88 µM | [3] 26.2 µM and 27.3 µM and 29.8 µM | [5] 11.7 µM and 10.9 µM and 13.3 µM | [9] 11.7 µM and 24.3 µM and 11.9 µM | [6] 26.2 µM and 43.3 µM and 29.8 µM | [7] 54.5 µM
inactive: [4] | [8]

CC(=O)O[C@]1(C(C)=O)CC[C@H]2[C@@H]3C[C@H](C)C4=CC(=O)CC[C@]4(C)[C@H]3CC[C@@]21C
inactive: [1] | [2] | [3] | [4] | [5] | [9] | [6] | [7] | [8]

CCn1cc(C(=O)O)c(=O)c2cc(F)c(N3CCNC(C)C3)c(F)c21 (stereo unspecified)
inactive: [1] | [2] | [3] | [4] | [5] | [6] | [7] | [8]

C1COC(NC(C2CC2)C2CC2)=N1
inactive: [1] | [2] | [3] | [4] | [5] | [6] | [7] | [8]

c1ccc2c(c1)CCCC2C1=NCCN1 (stereo unspecified)
inactive: [1] | [2] | [3] | [4] | [5] | [6] | [7] | [8]

O=C(Oc1ccccc1)c1ccccc1O
inactive: [1] | [2] | [3] | [4] | [9] | [6] | [7] | [8]

c1cc(C(c2ccc(OCC3CO3)cc2)C(c2ccc(OCC3CO3)cc2)c2ccc(OCC3CO3)cc2)ccc1OCC1CO1 (stereo unspecified)
inactive: [1] | [2] | [3] | [5] | [9] | [6] | [7] | [8]

Cc1cccc(O)c1C
inactive: [1] | [2] | [3] | [5] | [9] | [6] | [7] | [8]

c1ccc2cc3c(ccc4ccccc43)cc2c1
inactive: [1] | [2] | [3] | [9] | [6] | [7] | [8]
active: [5] 30.7 µM and 27.3 µM

CCn1c2ccccc2c2cc(N)ccc21
inactive: [1] | [2] | [3] | [9] | [6] | [7] | [8]
inactive and 27.3 µM (active): [5]

CCCOC(=O)c1cc(O)c(O)c(O)c1
inactive: [1] | [2] | [3] | [4] | [5] | [7] | [8]
active: [6] 43.1 µM

NCCCCCC(=O)O
inactive: [1] | [2] | [3] | [4] | [5] | [6] | [7] | [8]

O=C(O)CP(=O)(O)O
inactive: [1] | [2] | [3] | [4] | [5] | [6] | [7] | [8]

C=C(C)C1CC=C(C)C(OC(C)=O)C1 (stereo unspecified)
inactive: [1] | [2] | [3] | [5] | [9] | [6] | [7] | [8]

CC(=O)C1=C(C)[C@@H]2C[C@@]3(C1)[C@H](C)CC[C@H]3C2(C)C
inactive: [1] | [2] | [3] | [5] | [9] | [6] | [7] | [8]

[Cl][In]([Cl])[Cl]
inactive: [1] | [2] | [3] | [4] | [5] | [7] | [8]

O=C(Nc1ccccc1SSc1ccccc1NC(=O)c1ccccc1)c1ccccc1
inactive: [1] | [2] | [9] | [8]
27.4 µM (active) and inactive: [3]
active: [5] 27.4 µM and 19.3 µM | [6] 13.8 µM and 13.7 µM | [7] 13.8 µM and 12.2 µM

CCCCOCCOC(=O)c1ccccc1C(=O)OCCOCCCC
53.3 µM (active) and inactive: [7]
47.5 µM (active) and inactive: [3]
inactive: [1] | [2] | [5] | [9] | [6] | [8]

Cc1cc(Cc2cc(C)cc(C(C)(C)C)c2O)c(O)c(C(C)(C)C)c1
active: [2] 30.8 µM | [3] 27.4 µM | [6] 43.5 µM | [7] 61.4 µM
inactive: [1] | [5] | [9] | [8]

Cc1cccc([N+](=O)[O-])c1C(=O)O
inactive: [1] | [2] | [3] | [5] | [9] | [6] | [7] | [8]

CC(=O)CC(=O)Nc1ccc2[nH]c(=O)[nH]c2c1
inactive: [1] | [2] | [3] | [5] | [6] | [7] | [8]

CC(C)(C)NCC(O)COc1ccccc1OCC1CCCO1 (stereo unspecified)
inactive: [1] | [2] | [3] | [5] | [9] | [6] | [7] | [8]

Cc1cc(C(C)(C)C)c(O)c(C(C)(C)C)c1
inactive: [1] | [2] | [4] | [5] | [9] | [6] | [7] | [8]

CC1COc2c(N3CCN(C)CC3)c(F)cc3c(=O)c(C(=O)O)cn1c23 (stereo unspecified)
inactive: [1] | [2] | [4] | [5] | [9] | [6] | [7] | [8]

CC(COc1ccccc1)N(CCCl)Cc1ccccc1 (stereo unspecified)
55 µM (active) and inactive: [2]
inactive: [1] | [4] | [5] | [9] | [6] | [7] | [8]

c1ccc2c(c1)-c1cccc3c1c-2cc1ccccc13
inactive: [1] | [2] | [3] | [5] | [9] | [6] | [7] | [8]

CC(C)(c1ccccc1)c1ccc(Nc2ccc(C(C)(C)c3ccccc3)cc2)cc1
inactive: [1] | [2] | [3] | [5] | [9] | [6] | [7] | [8]

CCCCN(CCO)CCCC
inactive: [1] | [2] | [3] | [5] | [6] | [7] | [8]

CNCCC(Oc1ccc(C(F)(F)F)cc1)c1ccccc1 (stereo unspecified)
active: [2] 29.8 µM | [4] 10 µM | [6] 60.3 µM and 29.8 µM | [7] 26.9 µM and 29.8 µM
inactive: [1] | [5] | [9] | [8]

Nc1ccc2cc3ccccc3cc2c1
inactive: [1] | [2] | [3] | [9]

O=S(=O)(O)c1ccc2nc(-c3ccccc3)[nH]c2c1
inactive: [1] | [2] | [4] | [6] | [7] | [8]
active: [5] 732 nM and 668 nM

CCCN[C@H]1CCc2nc(N)sc2C1
inactive: [1] | [2] | [4] | [5] | [6] | [7] | [8]

O=C(O)c1cc(Cl)cc(Cl)c1
inactive: [1] | [2] | [3] | [5] | [9] | [6] | [7] | [8]
